From the supplement of paper PMC5641865, “A screen for kinase inhibitors identifies antimicrobial imidazopyridine aminofurazans as specific inhibitors of the Listeria monocytogenes PASTA kinase PrkA” (The Journal of Biological Chemistry, 2017)
Where a name gives a salt, the structure may show the parent alone. ± gives the standard deviation of the averaged measurements.

These molecules were tested on Listeria monocytogenes 10403S (assay: growth inhibition relative to ceftriaxone-alone control; higher = stronger potentiation of ceftriaxone growth inhibition). Settings: 10 µM; ceftriaxone 1 ug/ml; 12 h.
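Note: End-point A600 read in BHI broth at 37 °C with 2% DMSO, inhibition computed as (1 − OD with compound plus ceftriaxone ÷ OD with ceftriaxone only) × 100.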

Compound | growth inhibition
Cc1cn(-c2cc(NC(=O)c3ccc(C)c(Nc4nccc(-c5cccnc5)n4)c3)cc(C(F)(F)F)c2)cn1 [Nilotinib (AMN-107)] | 46.8 ± 3.8%
c1cc(-c2cnn3nc(N4CCOCC4)ccc23)nc(NC2CC2)n1 | -1.92 ± 0.84%
COc1ccc(Nc2ncc(-c3ccccc3)o2)cc1OC | 10.7 ± 3.4%
COc1ccc(CNC(=O)c2ccc(-c3cc(-c4nnc(C)o4)ccc3C)cc2)cc1 | 9.02 ± 3.7%
COc1ccc2ncn(-c3cc(O[C@H](C)c4ccccc4C(F)(F)F)c(C(N)=O)s3)c2c1 | 0.811 ± 11%
CCc1nn2ncccc2c1-c1ccnc(NC2CC2)n1 | -4.93 ± 3%
O=c1cc(-c2cccc3c2Sc2ccccc2S3)oc(N2CCOCC2)c1 | 86.2 ± 1.3%
O=c1sn(-c2cccc3ccccc23)c(=O)n1Cc1ccccc1 [Tideglusib] | 89.5 ± 12%
COc1ccc(-c2nn3ncccc3c2-c2ccnc(Nc3cccc(C(F)(F)F)c3)n2)cc1 | 2.98 ± 4.9%
CN1CCN(Cc2ccc(-c3cc4ncnc(Nc5ccc(OCc6cccc(F)c6)c(Cl)c5)c4s3)o2)CC1 | 3 ± 2.7%
Cn1cc(-c2ccc3nnc(C(F)(F)c4ccc5ncccc5c4)n3n2)cn1 | 17.1 ± 33%
CN(C)c1cc2c(Nc3ccc4c(cnn4Cc4ccccc4)c3)ncnc2cn1 | -7.88 ± 0.099%
CCS(=O)(=O)N1CC(CC#N)(n2cc(-c3ncnc4[nH]ccc34)cn2)C1 | 20.4 ± 0.71%
Cc1cnc(Nc2ccc(OCCN3CCCC3)cc2)nc1Nc1cccc(S(=O)(=O)NC(C)(C)C)c1 | 39 ± 15%
NC1(c2ccc(-c3nc4ccn5c(=O)[nH]nc5c4cc3-c3ccccc3)cc2)CCC1 | 86.41 ± 0.47%
Cc1cc(Nc2nc(N[C@@H](C)c3ccc(F)cc3)c(C#N)cc2F)n[nH]1 | 96.93 ± 0.13%
OCc1ccc(-c2nc(-c3ccc4c(c3)OCO4)c(-c3ccccn3)[nH]2)cc1 | 7.68 ± 2.9%
O=C(c1ccc(/C=C/c2n[nH]c3ccccc23)cc1)N1CCNCC1 | 7.15 ± 1.2%
COc1cccc(-c2c[nH]c3c(N/N=C/c4ccncc4)ncnc23)c1 | -10.6 ± 14%

Compound | growth inhibition
NS(=O)(=O)c1ccc(N/N=C2\C(=O)Nc3ccc4ncccc4c32)cc1 | -6.48 ± 3.8%
CNC(=O)c1cncc(/C=C/c2ccccc2Cl)c1 | -3.04 ± 0.74%
Fc1cc(-c2cccc3ncc(-c4cnn(C5CCNCC5)c4)nc23)cc(F)c1CN1CCOCC1 | 82.1 ± 22%
COc1ccc2c(OCc3nnc4ccc(-c5ccccc5)nn34)ccnc2c1 | 11.6 ± 13%
CCN(CC)Cc1ccc(Nc2nccc(-c3cnn4ncccc34)n2)cc1 | -11.5 ± 14%
O=C(Nc1c[nH]nc1-c1nc2ccc(CN3CCOCC3)cc2[nH]1)NC1CC1 | 55.7 ± 25%
CNC(=O)c1sc(-n2cnc3cc(OC)c(OC)cc32)cc1OCc1ccccc1C(F)(F)F | -11 ± 18%
O=c1cc(N2CCOCC2)oc2c(-c3ccccc3)cccc12 | 27.4 ± 29%
CCn1c(-c2nonc2N)nc2ccc(F)cc21 | -0.804 ± 2.6%
Cn1cc(C=C2C(=O)Nc3cccnc32)c2ccccc21 | -13 ± 19%
Cc1c(CN2CCN(C(=O)[C@H](C)O)CC2)sc2c(N3CCOCC3)nc(-c3cnc(N)nc3)nc12 | 22.8 ± 8.1%
COC(=O)Nc1nc2cc(Oc3cccc(NC(=O)Nc4cc(C(F)(F)F)ccc4F)c3)ccc2[nH]1 | -5.06 ± 1.8%
CCCCOc1c(C(=O)c2c(F)cc(C)cc2F)c[nH]c2nncc1-2 | -6.78 ± 8.6%
Cc1ccc(NC(=O)c2ccc(CN3CCN(C)CC3)cc2)cc1Nc1nccc(-c2cccnc2)n1 [Imatinib Mesylate] | 29.9 ± 17%
ON=C1CCc2cc(-c3nc(C4CCNCC4)[nH]c3-c3ccncc3)ccc21 | 7.4 ± 4.8%
COc1cc2ncn(-c3cc(OCc4cccs4)c(C(N)=O)s3)c2cc1OC | -10.4 ± 16%
C[C@@H](Oc1cc(-c2cnn(C3CCNCC3)c2)cnc1N)c1c(Cl)ccc(F)c1Cl | 94.9 ± 5.1%
O=C(O[C@H]1CN[C@H](C#Cc2cc3ncnc(Nc4ccc(OCc5cccc(F)c5)c(Cl)c4)c3s2)C1)N1CCOCC1 | 14.3 ± 11%
COc1cc(CCc2cc(NC(=O)c3ccc(N4CC(C)NC(C)C4)cc3)n[nH]2)cc(OC)c1 (stereo not drawn) | 38.3 ± 21%
